The values below come from PubChem BioAssay (NCATS).

“And” between values parts separate entries of the source, which are not always exact repeats. Equal values may be shown once. Results filed as inconclusive are left out. The source made the active and inactive calls. Unless noted, calls follow the shape of the dose curve; as a rule, active = well fitted curve in the direction sought with a large enough effect; inconclusive = small, poorly fitted or top-dose-only effect, or another doubt; inactive = no such curve, though single readings can be large; an effect the other way counts as inactive or inconclusive.

Assay [1] can be described thus: Identifying Small Molecule Inhibitors of Pancreatic Cancer Stem Cells (SN12C, Adherent) (AID 1259358).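 Also: cell survival measured after 48 h of compound exposure.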 Also: potency is read from the fitted curve at half-maximal effect. Summed up: (§1)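 Cytotoxicity read by CellTiter-Glo luminescence after 48 h compound exposure at 37C; percent activity scaled between DMSO-treated cells and cell-free wells. Spheroid formats used cells pre-formed 14 days in stem cell media on hydrogel.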
The nature of assay [2]: Identifying Small Molecule Inhibitors of Pancreatic Cancer Stem Cells (SN12C, Spheroid) (AID 1259360). Also: potency is read from the fitted curve at half-maximal effect. The settings on record: Potency: SN12C spheroid viability. In outline: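 Adherent (2D) versus sphere (3D) formats; spheres generated 14 d in SCM beforehand. Compound transferred by pin tool after 4 h, 48 h incubation, CellTiter-Glo endpoint.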
A short description of assay [3]: Identifying Small Molecule Inhibitors of Pancreatic Cancer Stem Cells (A278, Adherent) (AID 1259361). Also: nearly all actives have a fitted effect of over 35% in size. In outline: as §1
Assay [4] can be described thus: Identifying Small Molecule Inhibitors of Pancreatic Cancer Stem Cells (Panc1, Adherent) (AID 1259362). Also: potency is read from the fitted curve at half-maximal effect. The conditions noted are these: viability. In outline:
as §1

Assay [5] can be described thus: NS1 protein of Zika virus - qHTS assay to identify small molecule inhibitors in human HEK 293 cells (AID 1347053). Also: nearly all actives have a fitted effect of over 55% in size. Also: potency is read from the fitted curve at half-maximal effect. In outline:
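Readout was TR-FRET using paired anti-NS1 antibodies after 24 h infection of HEK 293 cells with ZIKV MR766 (MOI = 0.5). Compound preceded virus by 1 h; reduced signal reflects lower NS1 expression.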

Assay [6] in a line: qHTS of pediatric cancer cell lines to identify multiple opportunities for drug repurposing: Primary screen for DAOY cells (AID 1347090). Also: nearly all actives have a fitted effect of over 55% in size. Also: potency is read from the fitted curve at half-maximal effect. In outline:
(§2)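 Cell viability, CellTiter-Glo luminescence; 500-1,000 cells/well, 8- or 11-point titration, 48 h compound exposure at 37 degrees C, 5% CO2. Controls: DMSO neutral, bortezomib 2.3 µM final as positive.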

A short description of assay [7]: qHTS of pediatric cancer cell lines to identify multiple opportunities for drug repurposing: Primary screen for SJ-GBM2 cells (AID 1347091). Also: potency is read from the fitted curve at half-maximal effect. In outline:
as §2

Assay [8] is described as follows: qHTS of pediatric cancer cell lines to identify multiple opportunities for drug repurposing: Primary screen for A673 cells (AID 1347092). Also: nearly all actives have a fitted effect of over 45% in size. Also: potency is read from the fitted curve at half-maximal effect. Summed up:
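A673 cells (500-1,000 cells/well) were treated 48 hours at 37 degrees C with compounds at 11-point (0.78 nM to 46 µM) or 8-point (0.59 nM to 46 µM) dilutions. Viability read by CellTiter-Glo luminescence; concentration-response curves fitted.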

Assay [9] is described as follows: qHTS of pediatric cancer cell lines to identify multiple opportunities for drug repurposing: Primary screen for SK-N-MC cells (AID 1347093). Also: potency is read from the fitted curve at half-maximal effect. In outline:
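Metabolically active cells were quantified by ATP-dependent luminescence (CellTiter-Glo, 15 min at room temperature) following 48 h treatment. Cells had been plated at 500-1,000 per well and settled for 5 h beforehand.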

Assay [10] in a line: qHTS of pediatric cancer cell lines to identify multiple opportunities for drug repurposing: Primary screen for BT-37 cells (AID 1347094). Also: potency is read from the fitted curve at half-maximal effect. Summed up:
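ATP-based luminescence (CellTiter-Glo) quantifies viability after a 48-hour exposure. Compounds are dosed across 8 or 11 final concentrations; DMSO and 2.3 µM bortezomib serve as controls.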

Assay [11] in a line: P-glycoprotein substrates identified in KB-3-1 adenocarcinoma cell line, qHTS therapeutic library screen (AID 1346986). Also: nearly all actives have a fitted effect of over 60% in size. The settings on record: KB-3-1 parental cells viability, CellTiter-Glo, 72 h; at 44.5 µM (top of the series). Summed up:
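Viability read by CellTiter-Glo after 72 h compound exposure in dose-response of KB-3-1 and KB-8-5-11 (P-gp-high) cells. Hits needed AC50 < 10 uM, >50% maximum response and curve class -1.1 to -2.4. Cherry-picks retested ± tariquidar, including pcDNA/MDR-19 HEK-293 pair.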

Assay [12] is described as follows: P-glycoprotein substrates identified in KB-8-5-11 adenocarcinoma cell line, qHTS therapeutic library screen (AID 1346987). Also: nearly all actives have a fitted effect of over 65% in size. Also: potency is read from the fitted curve at half-maximal effect. In outline:
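Compounds are pinned in dose-response onto KB-8-5-11 cells (500 cells/well, colchicine-free medium) and left 72 h at 37 degree C. CellTiter-Glo luminescence then yields AC50 values.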

The nature of assay [13]: qHTS of pediatric cancer cell lines to identify multiple opportunities for drug repurposing: Primary screen for TC32 cells (AID 1347089). Also: nearly all actives have a fitted effect of over 60% in size. Summed up:
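TC32 cells, 500-1,000/well in growth medium, compound-treated 48 h at 37 °C; viability from CellTiter-Glo luminescence. Primary screen: MIPE 11-point (0.78 nM–46 µM final), NPC 8-point (0.59 nM–46 µM final); confirmatory at 11-point dilutions.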

Assay [14] deals with Atrial natriuretic peptide receptor 1 (Homo sapiens) (UniProt P16066). Description: Natriuretic polypeptide receptor (hNpr1) antagonism - Pilot screen (AID 1347049; calls by dose curve;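 also: HEK293 cells with hNpr1 and GloSensor cGMP luciferase stimulated by 0.1 nM hNppA; agonist-evoked cGMP luminescence read 20 min after hNppA addition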). In outline: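 Receptor antagonism read as cGMP-dependent luminescence in hNpr1/pGS-40F HEK293 cells: pre-read after 30 min compound exposure, post-read 20 min after hNppA agonist at 0.1 nM final, all at room temperature, protected from light; A-71915 titration as control.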
Sequence of Atrial natriuretic peptide receptor 1 (Homo sapiens) (P16066 whole entry, looked up): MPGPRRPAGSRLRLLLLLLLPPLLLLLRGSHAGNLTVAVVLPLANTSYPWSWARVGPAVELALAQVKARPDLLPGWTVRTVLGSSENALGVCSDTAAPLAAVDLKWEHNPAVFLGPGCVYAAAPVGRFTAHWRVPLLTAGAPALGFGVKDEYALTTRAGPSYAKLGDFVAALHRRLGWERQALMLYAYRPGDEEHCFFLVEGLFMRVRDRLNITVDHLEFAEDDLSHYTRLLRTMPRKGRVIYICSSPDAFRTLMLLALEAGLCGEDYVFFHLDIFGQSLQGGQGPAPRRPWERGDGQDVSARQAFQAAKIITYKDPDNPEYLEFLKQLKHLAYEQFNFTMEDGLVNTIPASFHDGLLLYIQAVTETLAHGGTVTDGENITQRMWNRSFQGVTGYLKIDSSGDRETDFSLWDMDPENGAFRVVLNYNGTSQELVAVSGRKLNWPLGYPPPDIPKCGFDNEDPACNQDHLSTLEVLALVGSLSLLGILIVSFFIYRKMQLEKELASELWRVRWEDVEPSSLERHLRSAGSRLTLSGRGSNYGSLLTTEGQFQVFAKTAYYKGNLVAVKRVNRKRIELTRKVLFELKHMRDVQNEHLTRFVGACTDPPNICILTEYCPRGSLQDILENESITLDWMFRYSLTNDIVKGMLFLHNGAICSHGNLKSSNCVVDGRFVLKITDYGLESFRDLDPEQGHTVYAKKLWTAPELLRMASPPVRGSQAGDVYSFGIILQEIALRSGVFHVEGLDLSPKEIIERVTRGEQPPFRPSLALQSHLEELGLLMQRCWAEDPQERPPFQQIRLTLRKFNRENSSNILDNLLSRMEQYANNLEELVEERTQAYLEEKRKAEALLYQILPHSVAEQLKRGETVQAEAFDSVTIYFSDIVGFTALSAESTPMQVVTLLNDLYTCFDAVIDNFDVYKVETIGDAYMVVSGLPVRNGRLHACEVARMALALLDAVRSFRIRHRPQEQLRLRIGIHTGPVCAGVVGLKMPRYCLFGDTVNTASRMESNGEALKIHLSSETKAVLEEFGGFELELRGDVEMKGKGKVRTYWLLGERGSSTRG

The target in assay [15] is T1, Tyrosine-protein phosphatase non-receptor type substrate 1 (Homo sapiens) + Leukocyte surface antigen CD47 (Homo sapiens) (UniProt P78324+Q08722). The assay is described as follows: CD47-SIRPalpha protein protein interaction - LANCE assay qHTS validation (AID 1347057; active = well fitted curve in the direction sought with a large enough effect in the signal ratio, with a control signal flat, not every such curve was filed as active; the % refers to the signal ratio). Summed up:
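Inhibition of soluble CD47/SIRPalpha ectodomain association by titrated compounds, measured as 665/615 nm time-resolved FRET ratio after sequential 30 min room-temperature incubations.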

The target of assay [16] is T1, Tyrosine-protein phosphatase non-receptor type substrate 1 (Homo sapiens) + Leukocyte surface antigen CD47 (Homo sapiens). Description: CD47-SIRPalpha protein protein interaction - Alpha assay qHTS validation (AID 1347059).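 Also: bead proximity luminescence from CD47 binding SIRPalpha after compound preincubation with SIRPalpha.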 In outline:
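AlphaScreen signal between CD47-His (12.5 nM) and biotin-SIRPalpha (25 nM) soluble extracellular domains, bead-captured via Ni-NTA and streptavidin. Compounds, in 7-point titrations, met SIRPalpha 30 min before CD47; PBS pH 7.4 with 0.05% IGEPAL.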

The target in assay [17] is Parathyroid hormone/parathyroid hormone-related peptide receptor (Homo sapiens) (UniProt Q03431). The assay is described as follows: qHTS for PTHR1 Agonists: Optimization Screen against the NCGC LOPAC library (AID 1347079).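 Also: GloSensor cAMP luminescence in HEK-293 GP2 cells expressing human PTHR1 with IBMX.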 In outline:
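HEK-293 GP2 cells, PTHR1 + GloSensor cAMP; 3000 cells/well, o/n. Luciferin + IBMX 0.5mM each (stock), 1 hr 37C. Cpd titration, 1 hr 37C. Lum after 15 min RT. Ctrl M-PTH(1-15) top 10uM.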

Assay [18] deals with Atrial natriuretic peptide receptor 2 (Homo sapiens) (UniProt P20594). Description: Natriuretic polypeptide receptor (hNpr2) antagonism - Pilot subtype selectivity assay (AID 1347050; calls by dose curve). In outline:
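Antagonist mode: compounds (LOPAC1280, seven 1:5 dilutions) added 30 min before 1 nM hNppC stimulation of hNpr2-HEK293 cGMP-sensor cells; luminescence read before and 20 min after agonist at ambient temperature.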

Assay [19] deals with T1, Tyrosine-protein phosphatase non-receptor type substrate 1 (Homo sapiens) + Leukocyte surface antigen CD47 (Homo sapiens). The assay is described as follows: CD47-SIRPalpha protein protein interaction - HTRF assay qHTS validation (AID 1347058; active = well fitted curve in the direction sought with a large enough effect in the signal ratio, not every such curve was filed as active; the % refers to the signal ratio). In outline: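 Soluble extracellular domains (6His-CD47, Avi-tag-biotinylated SIRPalpha) in PBS pH 7.4 with 0.05% IGEPAL CA-630. Compounds were preincubated 30 min at RT with CD47 and anti-His-Eu, then SIRPalpha and SAV-XL665 were added. TR-FRET 665/615 ratio.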

T1 sequence (P78324 whole entry, looked up, the tested form may be a part): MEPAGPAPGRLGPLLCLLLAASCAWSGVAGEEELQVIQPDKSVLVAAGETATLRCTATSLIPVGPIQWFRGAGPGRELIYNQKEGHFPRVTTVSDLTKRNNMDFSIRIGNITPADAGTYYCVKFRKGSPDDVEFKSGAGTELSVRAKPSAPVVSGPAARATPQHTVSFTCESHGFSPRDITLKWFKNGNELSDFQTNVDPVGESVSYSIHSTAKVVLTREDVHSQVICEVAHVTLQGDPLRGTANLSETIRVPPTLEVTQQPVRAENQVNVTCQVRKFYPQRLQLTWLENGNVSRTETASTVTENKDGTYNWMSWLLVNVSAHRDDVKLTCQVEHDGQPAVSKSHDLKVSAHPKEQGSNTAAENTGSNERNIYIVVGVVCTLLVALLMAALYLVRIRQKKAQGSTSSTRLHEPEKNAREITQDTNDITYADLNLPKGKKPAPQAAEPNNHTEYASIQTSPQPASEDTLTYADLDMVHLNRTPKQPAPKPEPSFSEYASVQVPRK
T1 sequence (Q08722 whole entry, looked up, the tested form may be a part): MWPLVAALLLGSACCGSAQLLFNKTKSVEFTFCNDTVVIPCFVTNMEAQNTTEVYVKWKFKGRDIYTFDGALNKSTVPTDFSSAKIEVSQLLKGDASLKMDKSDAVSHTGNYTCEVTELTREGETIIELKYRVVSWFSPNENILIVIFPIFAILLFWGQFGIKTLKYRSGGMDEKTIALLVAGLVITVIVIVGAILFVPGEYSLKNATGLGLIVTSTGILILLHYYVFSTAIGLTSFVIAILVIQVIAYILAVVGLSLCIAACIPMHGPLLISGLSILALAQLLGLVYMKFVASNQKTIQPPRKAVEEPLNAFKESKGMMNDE
Sequence of Parathyroid hormone/parathyroid hormone-related peptide receptor (Homo sapiens) (Q03431 whole entry, looked up): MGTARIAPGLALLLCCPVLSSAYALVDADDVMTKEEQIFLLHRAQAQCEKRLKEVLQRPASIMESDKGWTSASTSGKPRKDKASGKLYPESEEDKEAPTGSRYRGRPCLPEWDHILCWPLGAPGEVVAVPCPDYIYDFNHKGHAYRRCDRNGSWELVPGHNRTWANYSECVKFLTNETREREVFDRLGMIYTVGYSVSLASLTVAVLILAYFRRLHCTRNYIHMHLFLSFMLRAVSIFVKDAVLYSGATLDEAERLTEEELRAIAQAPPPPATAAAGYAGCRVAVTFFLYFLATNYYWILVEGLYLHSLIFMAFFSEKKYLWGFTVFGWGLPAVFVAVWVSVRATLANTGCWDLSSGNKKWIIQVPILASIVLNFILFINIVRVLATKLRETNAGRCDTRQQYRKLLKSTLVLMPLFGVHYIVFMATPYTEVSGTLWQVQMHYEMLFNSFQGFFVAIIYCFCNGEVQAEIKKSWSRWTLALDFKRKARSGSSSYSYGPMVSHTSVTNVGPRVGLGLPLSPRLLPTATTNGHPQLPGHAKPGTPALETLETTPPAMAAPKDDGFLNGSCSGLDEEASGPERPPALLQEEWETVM
Sequence of Atrial natriuretic peptide receptor 2 (Homo sapiens) (P20594 whole entry, looked up): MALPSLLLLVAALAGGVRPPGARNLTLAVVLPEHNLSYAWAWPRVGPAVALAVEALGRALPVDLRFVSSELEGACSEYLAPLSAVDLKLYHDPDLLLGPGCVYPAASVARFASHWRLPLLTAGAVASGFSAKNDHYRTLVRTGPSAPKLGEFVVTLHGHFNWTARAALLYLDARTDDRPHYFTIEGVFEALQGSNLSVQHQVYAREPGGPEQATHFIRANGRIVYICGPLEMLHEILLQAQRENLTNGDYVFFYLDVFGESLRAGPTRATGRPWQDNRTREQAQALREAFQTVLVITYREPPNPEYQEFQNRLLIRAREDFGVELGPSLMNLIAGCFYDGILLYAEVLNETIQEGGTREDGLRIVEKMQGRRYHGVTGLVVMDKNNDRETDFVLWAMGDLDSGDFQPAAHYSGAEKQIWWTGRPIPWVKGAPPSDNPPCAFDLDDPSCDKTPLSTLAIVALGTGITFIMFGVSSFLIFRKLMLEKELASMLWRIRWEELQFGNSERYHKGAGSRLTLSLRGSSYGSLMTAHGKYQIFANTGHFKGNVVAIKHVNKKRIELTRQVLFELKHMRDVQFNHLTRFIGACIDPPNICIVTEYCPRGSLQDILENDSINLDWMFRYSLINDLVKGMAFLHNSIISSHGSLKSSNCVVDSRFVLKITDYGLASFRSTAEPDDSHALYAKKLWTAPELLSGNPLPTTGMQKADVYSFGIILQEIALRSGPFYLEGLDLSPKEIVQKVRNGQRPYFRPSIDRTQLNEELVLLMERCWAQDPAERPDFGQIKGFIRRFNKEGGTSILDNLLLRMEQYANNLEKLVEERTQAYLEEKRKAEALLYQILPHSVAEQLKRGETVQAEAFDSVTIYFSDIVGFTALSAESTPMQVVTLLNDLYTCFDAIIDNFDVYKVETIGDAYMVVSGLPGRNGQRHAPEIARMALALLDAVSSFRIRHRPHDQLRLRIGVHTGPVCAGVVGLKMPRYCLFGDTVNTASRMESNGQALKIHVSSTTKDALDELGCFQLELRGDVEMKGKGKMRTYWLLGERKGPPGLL

Turning to `CC(C)C[C@H](NC(=O)[C@H](CCc1ccccc1)NC(=O)CN1CCOCC1)C(=O)N[C@@H](Cc1ccccc1)C(=O)N[C@@H](CC(C)C)C(=O)[C@@]1(C)CO1`, the Potency in assay [1] is 0.0372 µM (active); in [2], 0.0372 µM (active); in assay [4], 0.0264 µM (active); in [5], 0.118 µM (active); in assay [6] it was 53.1 nM (active) and 93.5 nM (active); in assay [7], 66.8 nM (active) and 29.6 nM (active). Besides, the Potency is 10.6 nM (active) and 18.7 nM (active) in assay [8]; 6 nM (active) and 5.9 nM (active) in [9]; 174 nM (active) and 306 nM (active) in assay [10]. Besides, in assay [3], the IC50 (viability decrease) was 0.0023 µM (active).
Turning to `COC(c1ccccc1)(c1ccccc1)[C@H](Oc1nc(C)cc(C)n1)C(=O)O`, in assay [11], the result was inactive. In addition, the Potency result in assay [12], in assay [5], in [13], in assay [6], in assay [7] and in assay [8] was “inactive” each time. The Potency result in assay [9] and in assay [10] was “inactive” in each case.
As for `O=S(=O)(c1cccc2cnccc12)N1CCCNCC1`, in [11], the result was inactive. The Potency entry in [5], in assay [13], in [6], in [7], in [9] and in assay [10] was “inactive” in each case. Moreover, the Potency in assay [8] is 18.7 µM (active).
Regarding `Cn1c(=O)c2c(ncn2CC(O)CO)n(C)c1=O` (configuration not stated), the outcome in assay [11] was inactive. Also, the Potency entry in [12], in [5], in assay [6], in assay [7], in assay [8] and in [9] was “inactive” each time. The Potency result in [10] was “inactive”.
Turning to `CCN(CC)CCn1c(=O)c(Cc2ccc(OC)cc2)nc2ccccc21`, the Potency entry in assay [1], in assay [2], in assay [12], in [14], in assay [5] and in assay [13] was “inactive” throughout. For the same molecule, the Potency result in assay [6], in [7], in [8], in assay [9] and in assay [10] was “inactive” throughout. Further, the IC50 (viability decrease) entry in assay [3] was “inactive”. The outcome in [11], in [15], in assay [16] and in assay [17] was inactive.
Regarding `CC(C)OC(=O)C(C(=O)OC(C)C)=C1SC=CS1`, the outcome in assay [11] was inactive. Also, the Potency entry in assay [12], in [5], in [6], in assay [7], in assay [8] and in assay [9] was “inactive” in each case. Also, in assay [10], the Potency result is “inactive”.
Consider `CC(C(=O)O)c1ccc2c(c1)CC(=O)c1ccccc1S2` (configuration not stated), for which the outcome in assay [11] was inactive. For the same molecule, the Potency result in assay [12], in assay [5] and in assay [7] was “inactive” in each case.
Regarding `CC1=NN(c2ccccc2)C(=O)C1`, the outcome in assay [11] was inactive. For the same molecule, the Potency entry in [12], in [5], in assay [13], in [6], in assay [7] and in assay [8] was “inactive” in each case. In addition, the Potency result in assay [9] and in assay [10] was “inactive” in each case.
For the molecule `CCN1CCCC1CNC(=O)c1cc(S(N)(=O)=O)ccc1OC` (configuration not stated), the result in [11], in assay [15], in [19], in assay [16] and in assay [17] was inactive. For the same molecule, the Potency result in assay [12], in [14], in [18], in [5], in assay [13] and in assay [7] was “inactive” throughout. In addition, the Potency entry in [8], in [9] and in assay [10] was “inactive” each time.
Consider `Cc1noc(NS(=O)(=O)c2ccc(N)cc2)c1C`, for which the result in assay [11] was inactive. For the same molecule, the Potency entry in assay [12], in [5], in assay [13], in assay [6], in assay [7] and in [8] was “inactive” each time. Further, the Potency entry in [9] and in assay [10] was “inactive” throughout.
With `Cc1oc(=O)oc1CN1CCN(c2cc3c(cc2F)c(=O)c(C(=O)O)c2n3C(C)S2)CC1` (configuration not stated), in [11], the result was inactive. In addition, the Potency result in [12], in [5], in assay [13], in assay [6], in assay [7] and in assay [8] was “inactive” in each case. In addition, the Potency result in [9] and in [10] was “inactive” in each case.
For the molecule `COc1cc2c(Nc3ccc(Br)cc3F)ncnc2cc1OCC1CCN(C)CC1`, the IC50 (viability decrease) in [3] is 18.7 µM (active). The Potency result in assay [12], in [5] and in [7] was “inactive” throughout.
With `CNNCc1ccc(C(=O)NC(C)C)cc1`, the outcome in assay [11] was inactive. The Potency entry in assay [12], in assay [5], in assay [13], in [7], in [8] and in assay [9] was “inactive” each time. Moreover, the Potency result in assay [10] is “inactive”.
In the case of `CC1=CC(=O)c2ccccc2C1=O`, the result in assay [11] was inactive. Further, the Potency result in assay [12], in assay [5], in assay [13] and in [10] was “inactive” each time. The Potency in [7] is 23.5 µM (active); in [8], 13.3 µM (active) and 14.8 µM (active); in assay [9], 21.1 µM (active) and 148 nM (active).
As to `COc1c(N2CCNC(C)C2)c(F)cc2c(=O)c(C(=O)O)cn(C3CC3)c12` (configuration not stated), the result in [11] was inactive. The Potency entry in [12], in assay [5], in [13], in assay [7], in assay [8] and in [9] was “inactive” in each case. For the same molecule, the Potency entry in [10] is “inactive”.
For `COc1cc2nc(N3CCCN(C)CC3)nc(NC3CCN(Cc4ccccc4)CC3)c2cc1OC`, the Potency is 2.35 µM (active) in assay [4]; 9.35 µM (active) in assay [12]; 18.7 µM (active) in assay [6]; 14.8 µM (active) in assay [7]; 3.72 µM (active) in assay [8]; 6.62 µM (active) in assay [9]. Moreover, in assay [10], the Potency was 13.7 µM (active). The Potency result in assay [14] is “inactive”. Moreover, the outcome in [15], in assay [19], in [16] and in assay [17] was inactive.
Take `Cc1ccnc2c1NC(=O)c1cccnc1N2C1CC1`: the outcome in assay [11] was inactive. The Potency entry in assay [12], in assay [5], in assay [13], in [6], in assay [7] and in [8] was “inactive” in each case. In addition, the Potency result in [10] was “inactive”.
